Compound activity: PubChem BioAssay, National Center for Advancing Translational Sciences (NCATS)
In the library only some 3.7% were active in any assay of this set; here they are far more common.
FMDV inh = High Throughput Screening for Foot and Mouth Disease Virus Antivirals | FMDV antiviral cell-based qHTS | Potency, µM (titrated, usually from 57.9 µM), inactives show top-dose activity change, negative = inhibition, actives largely listed as inhibitors | AID 1159524, 2015 | actives 1.2% (n = 410,000); calls by dose curve; tested in HEK293T cells; further: read-out not given here; nearly all actives have a fitted effect of over 45% in size
TbPYK inhibitor = qHTS of Trypanosoma Brucei Inhibitors | pyruvate kinase (Trypanosoma brucei), Q57TT1 | TbPYK enzyme, Kinase-Glo Plus ATP luminescence, 45 min | Potency, µM (highest dose often 76.8 µM), for inactives: at the highest dose activity, negative = inhibition, usual class: inhibitors | actives 0.12% (n = 410,000) | AID 624173, 2012; further: nearly all actives have a fitted effect of over 50% in size
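Activity of T. brucei pyruvate kinase was followed by Kinase-Glo Plus luminescence after the enzyme reacted 45 min at room temperature with 130 uM ADP (final) and substrate. Test compounds were added before ADP at multiple concentrations.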
Sm TGR inh = qHTS Assay for the Inhibitors of Schistosoma Mansoni Peroxiredoxins | Potency, µM (highest dose often 114 µM), for the others: top-dose activity change, negative = inhibition, usual class: inhibitors | Schistosoma mansoni thioredoxin glutathione reductase (TGR), Q962Y6 | purified TGR, DTNB reduction, TNB absorbance 405 nm | actives 3% (n = 360,000); further: nearly all actives have a fitted effect of over 60% in size
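Kinetic colorimetric format: TGR-catalysed, NADPH-driven DTNB reduction monitored via TNB absorbance. Enzyme dispensed at 20 nM; compound exposure 15 min at room temperature before reaction start.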
RE007 growth inh = qHTS Assay for Inhibitors of the HIV-1 protein Vpr. S. pombe RE007 Vpr strain, BacTiter-Glo ATP luminescence, 24 h. Potency, µM (series often up to 92.2 µM), for the others: at the highest dose activity change, negative = less growth, most hits filed as inhibitors. actives 0.21% (n = 360,000). AID 651644, 2012; active means well fitted falling curve with a large enough effect; inconclusive means small, poorly fitted or top-dose-only effect; inactive means no such curve, though single readings can be large or run the other way; further: nearly all actives have a fitted effect of over 50% in size
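Fission yeast RE007 carrying one integrated HIV-1 vpr copy, seeded at OD 0.01 in PMG+AL medium with 23 nL pinned compound. Grown 24 h at 30 degrees; viability read by BacTiter-Glo luminescence after 5 min.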
Starred values were filed as active, the others as inactive; ? = inconclusive; . = not tested or not shown; [ ] = remark or other dose. Unless noted, the call rests on the fitted dose curve; in most records, active means well fitted curve in the direction sought with a large enough effect; inconclusive means small, poorly fitted or top-dose-only effect, or another doubt; inactive means no such curve, though single readings can be large; an effect the other way counts as inactive or inconclusive. On the % scale 0 is the no-effect control and ±100 the full control effect; potency means the concentration at half of the fitted maximal effect.

SMILES	FMDV inh	TbPYK inhibitor	Sm TGR inh	RE007 growth inh
O=[N+]([O-])c1ccc(Cl)c(S(=O)(=O)/N=C(/Nc2cccnc2)c2ccccc2)c1	-1%	0%	.	1%
c1ccc(CCNc2ccnc3cc4ccccc4cc23)cc1	14µM*	-1%	4%	4%
COc1ccc(C(C)=O)cc1COC(=O)c1cc(C)oc1C	-7%	0%	?	0%
Cc1c(N=C2C=C(Br)C(=O)C(Br)=C2)c(=O)n(-c2ccccc2)n1C	2%	-29%	2.8µM*	?
O=C1N=C(N2CCN(c3ccccc3)CC2)S/C1=C\c1ccco1	1%	-4%	22µM*	8%
CCOc1ccc(NC(=O)CSc2oc(-c3ccccc3)nc2S(=O)(=O)c2ccc(Cl)cc2)cc1	-4%	-6%	0%	.
CCc1cccc(C)c1NC(=O)C(CC)n1nc(C)c2c(C)n(-c3ccccc3)nc2c1=O (stereo not drawn)	12%	-3%	4%	.
COCC1CCCN(Cc2ccc3c(c2)CN(C(=O)c2cc(-c4ccccc4)n[nH]2)CCO3)C1 (stereo not drawn)	-20%	.	.	.
O=C(Cn1nnc(-c2ccccc2F)n1)OCC(=O)c1ccccc1	-7%	-5%	0.79µM*	-2%
O=C(CSc1nccn1Cc1ccc(Cl)cc1)Nc1ccc2c(c1)OCCO2	8%	-17%	-2%	.
CCOc1ccccc1N1C(=O)NC(=O)/C(=C/c2ccc3c4c(cccc24)CC3)C1=O	40µM*	?	32µM*	-16%
CCn1nc(C)cc1C(=O)OCC(=O)c1ccc(Cl)cc1	-1%	-1%	0%	-5%
Cc1oc2ncn(CC(C)C)c(=O)c2c1C(=O)NCCc1ccccc1	-13%	-5%	-2%	.
O=c1cc(-c2ccc(O)c(O)c2)oc2ccccc12	50%	.	.	.
Clc1ccc(C=NN2CCCCCC2)cc1Cl	20%	-3%	.	-10%
CCn1c(=O)cc(OCC(=O)NCc2ccccc2Cl)c2ccccc21	3%	-7%	1%	.
O=C(NCc1ccccc1F)C1CCN(Cc2cc3ccccc3n2Cc2cccc(Cl)c2)CC1	-18%	-6%	13µM*	.
O=C(NCc1ccco1)C1CCN(c2nc3ccccc3n2Cc2ccccc2F)CC1	-28%	1%	45µM*	14%
COc1cccc(C2c3c(oc4ccc(C)cc4c3=O)C(=O)N2CCCN2CCOCC2)c1OC (stereo not drawn)	3%	1%	?	.
Cc1ccccc1N/N=C/c1sc(=O)n(Cc2cccc(C(=O)O)c2)c1Cl	-25%	-26%	10µM*	-11%
COc1cc(NC(=O)COc2cc(O)c3c(c2)OC(C)(C)CC3=O)cc(OC)c1OC	4µM*	0%	-13%	0%
COc1ccccc1N1C(=O)[C@@H]2[C@H](C1=O)[C@H](C(=O)c1ccc(OC(C)=O)cc1)N1N=CC=C[C@@H]21	7%	-14%	16µM*	1%
CCCCOc1ccc(Br)cc1/C(C)=N/NC1=NCCN1	14µM*	7%	5%	-21%
Cc1cc(O)c(C(c2ccccc2)N2CCN(c3ccccc3)CC2)c(=O)n1Cc1ccco1 (stereo not drawn)	-25%	-2%	3.2µM*	.
COc1ccc(C(=O)CCC(=O)Nc2cc(Cl)c(O)c(Cl)c2)cc1	-13%	5%	35µM*	-3%
SMILES	FMDV inh	TbPYK inhibitor	Sm TGR inh	RE007 growth inh
CC(=O)N1c2ccccc2C2(O)N=C(C)SC12 (stereo not drawn)	3%	13µM*	-8%	-6%
Cc1nc(NS(=O)(=O)c2ccccc2)sc1NC(=O)OCCN(C)C	-6%	-8%	32µM*	18%
COc1cc(-c2c(OC)cccc2OC)cc2c1OCCN(Cc1cn[nH]c1-c1ccc(Cl)cc1)C2	-1%	.	.	.
Cc1ccc(NC(=O)Cn2c(=O)n(Cc3nc(-c4ccccc4)no3)c(=O)c3ccccc32)c(C)c1	-17%	1%	-1%	.
CC(=O)Nc1ccc(Nc2nc(C)nc3c2oc2ccccc23)cc1	?	5%	18%	2%
Nc1c(C(=O)NC2CC2)sc2nc3c(c(-c4ccco4)c12)CC/C3=C/c1ccco1	-20%	-30%	5µM*	-14%
COc1ccc(CN2Cc3ccccc3OC(c3ccccc3OC)C2)cc1O (stereo not drawn)	-2%	.	.	.
COc1ccc(/C=C2\Sc3ccc(C(=O)N4CCN(Cc5ccccc5)CC4)cc3N(C)C2=O)cc1OC	13µM*	2%	0%	1%
COc1ccccc1CNC(=O)c1nnn(CC(=O)Nc2c(C)cccc2C)c1N	15%	-5%	-2%	.
O=C(Oc1ccc(N(C(=O)c2ccncc2)S(=O)(=O)c2ccc(Cl)cc2)cc1)c1ccncc1	-4%	-11%	18µM*	-6%
CCCCc1oc2ccc(NS(C)(=O)=O)cc2c1C(=O)c1ccc(OCCCN(CCCC)CCCC)cc1	.	-8%	.	.
CC(C)c1ccc2oc(-c3ccc(N)cc3)nc2c1	-51%	-3%	-10%	40µM*
CCCS(=O)(=O)c1nc(S(=O)(=O)c2ccc(C)cc2)c(NCc2ccccn2)s1	44%	-15%	7.9µM*	3%
Cc1nc(SCc2nc3ccccc3[nH]2)c2oc3ccccc3c2n1	?	3%	6%	-25%
CCCCN(CC)CCCNC(=O)c1sc2nc(C)cc(C)c2c1-n1cccc1	-14%	0%	4%	.
N#CC1=C2SCN(c3ccc(F)cc3)CN2C(=O)CC1c1cccc(F)c1 (stereo not drawn)	-2%	?	?	-8%
COc1cc(CN2CCCCC2C(=O)Nc2ccc(Oc3ccccc3)nc2)ccc1O (stereo not drawn)	5%	2%	1.8µM*	-10%
Cc1ccccc1N1CCN(Cc2cccc(C(=O)O)c2)CC1	-22%	10%	2%	11%
COc1ccccc1N(C)S(=O)(=O)c1ccc(C(=O)Nc2cccc(S(=O)(=O)N3CCOCC3)c2)cc1	25µM*	4%	.	9%
Cc1nc(SCc2ccc(O)c([N+](=O)[O-])c2)c([N+](=O)[O-])[nH]1	?	?	40µM*	17%
Cc1c(C(=O)N(C)C2CCOC2)sc2ncnc(NCC3(c4ccccc4)CCOCC3)c12 (stereo not drawn)	-17%	.	.	.
COCCn1c(C)cc(C(=O)COC(=O)c2n[nH]c3ccccc23)c1C	11µM*	-6%	-12%	-15%
CCc1nn2c(=O)cc(COC(=O)c3ccccc3NC(=O)COc3ccc(F)cc3)nc2s1	4%	-2%	5%	.
Cc1csc(NC(=O)c2cc3c(s2)CCCCC3)n1	8.9µM*	-22%	-2%	-19%
Cc1ccc(Cl)c(NC(=O)CSc2cccc[n+]2[O-])c1Cl	0%	6%	.	5%
COc1ccc(N2C(=O)CC(Sc3nnc(-c4ccccc4)o3)C2=O)cc1 (stereo not drawn)	?	.	3.5µM*	-14%[3.69 µM]
CCc1ccc(N2CSC3=C(C#N)C(c4cccs4)CC(=O)N3C2)cc1 (stereo not drawn)	10%	?	-27%	-8%
COc1ccccc1/C=N/OCc1cc(C(C)=O)ccc1OC	5%	-8%	11µM*	5%
